# Measurements from PubChem BioAssay (NCATS).
# Several values for one entry are separate records, joined by “and”; a condition that tells them apart may be missing. Identical values can stand only once. Records with an inconclusive call do not appear. Where a call stands in place of a potency, no number is given. Activity calls are given as the source filed them. Unless noted, calls follow the shape of the dose curve; as a rule, active = well fitted curve in the direction sought with a large enough effect; inconclusive = small, poorly fitted or top-dose-only effect, or another doubt; inactive = no such curve, though single readings can be large; an effect the other way counts as inactive or inconclusive.
# What was measured:
# [1] = Primary qHTS for inhibitors of nuclear receptor binding SET domain protein 2 (NSD2) in an RCH-ACV wild type WT cells (2C) (AID 1645877); also: nearly all actives have a fitted effect of over 70% in size; also: potency is read from the fitted curve at half-maximal effect
# [2] = target: Rap guanine nucleotide exchange factor 3 (Homo sapiens) (UniProt O95398); experiment: Confirmatory qHTS for antagonist of cAMP-regulated guanine nucleotide exchange factor 3 (EPAC1) (AID 1645880); also: nearly all actives have a fitted effect of over 55% in size
# Chain of Rap guanine nucleotide exchange factor 3 (Homo sapiens) (O95398 whole entry, looked up): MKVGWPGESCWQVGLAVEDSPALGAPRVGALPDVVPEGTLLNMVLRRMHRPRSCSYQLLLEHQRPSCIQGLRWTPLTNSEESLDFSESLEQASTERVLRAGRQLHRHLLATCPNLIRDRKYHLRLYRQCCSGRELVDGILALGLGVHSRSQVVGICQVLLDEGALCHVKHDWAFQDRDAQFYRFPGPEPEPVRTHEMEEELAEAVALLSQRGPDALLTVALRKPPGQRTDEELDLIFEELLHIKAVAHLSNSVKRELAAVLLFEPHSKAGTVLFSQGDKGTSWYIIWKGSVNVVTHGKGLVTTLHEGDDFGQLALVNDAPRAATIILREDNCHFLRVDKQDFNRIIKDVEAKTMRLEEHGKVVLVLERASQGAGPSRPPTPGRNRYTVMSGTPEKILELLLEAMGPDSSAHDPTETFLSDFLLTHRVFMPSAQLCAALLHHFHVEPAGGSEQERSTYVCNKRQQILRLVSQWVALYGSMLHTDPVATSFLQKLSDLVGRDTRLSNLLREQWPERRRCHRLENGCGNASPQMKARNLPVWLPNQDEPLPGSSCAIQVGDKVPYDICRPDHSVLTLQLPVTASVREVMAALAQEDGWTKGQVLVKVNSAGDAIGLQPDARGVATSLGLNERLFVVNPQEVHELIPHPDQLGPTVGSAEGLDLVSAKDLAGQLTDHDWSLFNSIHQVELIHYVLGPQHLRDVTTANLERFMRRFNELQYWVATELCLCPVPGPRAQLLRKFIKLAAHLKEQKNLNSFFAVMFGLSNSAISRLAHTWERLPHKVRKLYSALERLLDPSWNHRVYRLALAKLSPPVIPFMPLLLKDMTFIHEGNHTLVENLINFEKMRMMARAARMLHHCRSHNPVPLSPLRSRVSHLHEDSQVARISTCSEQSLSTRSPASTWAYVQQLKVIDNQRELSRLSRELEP
# In short: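 Released BODIPY-GDP fluoresces less than Rap1-bound BODIPY-GDP; the signal is followed at 480/540 nm at 5-min intervals over 30 min, after 5 min at room temperature. Reactions contain 100 nM EPAC1, 250 nM RAP1B-BODIPY-GDP and 50 uM GDP; results are normalized to ATA and DMSO.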
# [3] = target: Rap guanine nucleotide exchange factor 4 (Homo sapiens) (UniProt Q8WZA2); experiment: Confirmatory qHTS for agonist of cAMP-regulated guanine nucleotide exchange factor 4 (EPAC2) (AID 1645884);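 also: nucleotide exchange releases bodipy-GDP from Rap1 and this lowers its fluorescence; nearly all actives have a fitted effect of over 65% in size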
# Chain of Rap guanine nucleotide exchange factor 4 (Homo sapiens) (Q8WZA2 whole entry, looked up): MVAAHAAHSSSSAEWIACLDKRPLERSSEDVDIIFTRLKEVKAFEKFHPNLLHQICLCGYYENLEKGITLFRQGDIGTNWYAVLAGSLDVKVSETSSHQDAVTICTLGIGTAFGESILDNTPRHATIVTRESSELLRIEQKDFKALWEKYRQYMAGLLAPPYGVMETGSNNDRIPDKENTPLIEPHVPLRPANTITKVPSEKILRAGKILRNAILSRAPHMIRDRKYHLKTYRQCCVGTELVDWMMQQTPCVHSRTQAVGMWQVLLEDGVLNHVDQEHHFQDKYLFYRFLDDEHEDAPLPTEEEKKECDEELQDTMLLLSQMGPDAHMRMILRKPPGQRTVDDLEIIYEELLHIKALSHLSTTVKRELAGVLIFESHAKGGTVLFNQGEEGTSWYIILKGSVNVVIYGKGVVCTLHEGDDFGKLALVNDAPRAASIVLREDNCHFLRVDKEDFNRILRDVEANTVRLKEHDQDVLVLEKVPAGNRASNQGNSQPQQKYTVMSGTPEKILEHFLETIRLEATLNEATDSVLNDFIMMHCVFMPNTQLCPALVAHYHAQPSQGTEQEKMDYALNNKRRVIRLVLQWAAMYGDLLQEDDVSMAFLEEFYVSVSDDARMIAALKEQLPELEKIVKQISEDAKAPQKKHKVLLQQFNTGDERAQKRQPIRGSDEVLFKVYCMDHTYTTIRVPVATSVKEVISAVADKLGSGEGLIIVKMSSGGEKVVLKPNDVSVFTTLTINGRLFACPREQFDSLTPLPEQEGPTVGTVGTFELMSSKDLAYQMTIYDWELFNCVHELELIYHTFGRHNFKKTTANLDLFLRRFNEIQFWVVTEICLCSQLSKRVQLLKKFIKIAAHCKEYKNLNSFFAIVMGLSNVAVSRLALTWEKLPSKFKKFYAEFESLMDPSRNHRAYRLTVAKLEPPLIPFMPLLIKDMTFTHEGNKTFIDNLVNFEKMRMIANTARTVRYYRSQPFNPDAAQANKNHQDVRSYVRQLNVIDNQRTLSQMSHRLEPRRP
# [4] = target: Rap guanine nucleotide exchange factor 4 (Homo sapiens) (UniProt Q8WZA2); experiment: Confirmatory qHTS for antagonist of cAMP-regulated guanine nucleotide exchange factor 4 (EPAC2) (AID 1645885); also: nearly all actives have a fitted effect of over 25% in size; also: potency is read from the fitted curve at half-maximal effect
# [5] = target: Catechol O-methyltransferase (Homo sapiens) (UniProt P21964); experiment: Confirmatory Screen for Target Class Profiling of Small Molecule Inhibitors of Methyltransferases (AID 1745852; calls by dose curve; also: potency is read from the fitted curve at half-maximal effect); conditions: MTase-Glo luminescence, SAH detection, recombinant enzyme; measured here: COMT max response; stronger effect = lower value
# Chain of Catechol O-methyltransferase (Homo sapiens) (P21964 whole entry, looked up): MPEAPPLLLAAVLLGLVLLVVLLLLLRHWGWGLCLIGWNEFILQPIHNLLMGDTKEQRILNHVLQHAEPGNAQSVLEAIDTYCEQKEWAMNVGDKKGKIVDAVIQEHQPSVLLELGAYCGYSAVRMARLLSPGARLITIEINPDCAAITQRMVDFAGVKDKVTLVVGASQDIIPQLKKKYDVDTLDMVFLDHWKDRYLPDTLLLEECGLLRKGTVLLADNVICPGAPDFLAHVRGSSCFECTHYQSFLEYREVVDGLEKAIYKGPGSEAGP
# [6] = target: Guanidinoacetate N-methyltransferase (Homo sapiens) (UniProt Q14353); experiment: as above; conditions: MTase-Glo luminescence, SAH detection, recombinant enzyme; activity change, negative = inhibition: at 57.3 µM (top of the series)
# [7] = target: Nicotinamide N-methyltransferase (Homo sapiens) (UniProt P40261); experiment: as above; conditions: MTase-Glo luminescence, SAH detection, recombinant enzyme; measured here: NNMT max response; stronger effect = lower value
# Chain of Nicotinamide N-methyltransferase (Homo sapiens) (P40261 whole entry, looked up): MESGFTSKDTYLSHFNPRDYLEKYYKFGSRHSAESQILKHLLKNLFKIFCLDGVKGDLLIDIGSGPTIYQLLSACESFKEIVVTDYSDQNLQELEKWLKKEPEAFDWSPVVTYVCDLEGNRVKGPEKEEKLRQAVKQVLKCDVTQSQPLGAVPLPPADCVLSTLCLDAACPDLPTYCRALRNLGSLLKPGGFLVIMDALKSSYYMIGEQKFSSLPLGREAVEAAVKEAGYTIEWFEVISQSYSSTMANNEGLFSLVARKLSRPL
# [8] = target: Phenylethanolamine N-methyltransferase (Homo sapiens) (UniProt P11086); experiment: as above; conditions: MTase-Glo luminescence, SAH detection, recombinant enzyme; measured here: PNMT max response; stronger effect = lower value
# Chain of Phenylethanolamine N-methyltransferase (Homo sapiens) (P11086 whole entry, looked up): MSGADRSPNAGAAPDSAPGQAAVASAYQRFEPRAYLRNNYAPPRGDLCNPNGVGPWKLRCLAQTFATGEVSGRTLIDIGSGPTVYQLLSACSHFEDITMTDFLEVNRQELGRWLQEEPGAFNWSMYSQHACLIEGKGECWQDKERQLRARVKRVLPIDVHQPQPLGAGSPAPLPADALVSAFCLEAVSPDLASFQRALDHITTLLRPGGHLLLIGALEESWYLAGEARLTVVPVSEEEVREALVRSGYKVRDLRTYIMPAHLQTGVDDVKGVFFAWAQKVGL
# [9] = NCATS anti-infectives library activity on HEK293 viability as a counter-qHTS vs the C. elegans viability qHTS (AID 1745854);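 also: HEK293 cells exposed to compounds for 24 hr before the viability read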
# In short: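 Counter-screen for cytotoxicity: HEK293, 24 hr, 37C, compounds up to 41.7 uM final (a dilution series, 1:5). Readout CellTiter-Glo luminescence, 10 min RT. Digitonin control, 83.3 uM final.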
structure (smiles),measurement,setting,value
NC1(c2ccccc2)CCCCC1,Potency,[1],24.1 µM (active)
CCN(Cc1ccc(Cl)nc1)/C(=C/[N+](=O)[O-])NC,Potency,[1],inactive
COP(=S)(OC)Oc1ccc(S(N)(=O)=O)cc1,Potency,[1],inactive
CCOC(=O)c1cncn1C(C)c1ccccc1 (stereo not drawn),Potency,[1],inactive
CCOC(=O)NC(C)(C)Cc1ccc(Cl)cc1,Potency,[1],inactive
COc1cc(N)c(Cl)cc1C(=O)NC1CN2CCC1CC2 (stereo not drawn),Potency,[1],inactive
CN(C)C(=O)Oc1cc(OC(=O)N(C)C)cc(C(O)CNC(C)(C)C)c1 (stereo not drawn),Potency,[1],inactive
Cc1ccc(N=CN(C)C=Nc2ccc(C)cc2C)c(C)c1,Potency,[1],inactive
CCN(CC)C(C)C(=O)c1ccccc1 (stereo not drawn),Potency,[1],inactive
CC(=O)OC1(c2ccccc2)CCN(CCc2ccccc2)CC1,Potency,[1],inactive
CC#C[C@]1(O)CC[C@H]2[C@@H]3C[C@H](C)C4=CC(=O)CC[C@]4(C)[C@H]3CC[C@@]21C,Potency,[1],15 µM (active)
CCNc1nc(Cl)nc(NCC)n1,Potency,[1],inactive
COP(=O)(OC)OC=C(Cl)Cl,Potency,[1],inactive
CC(C)C(Br)C(=O)NC(N)=O (stereo not drawn),Potency,[1],inactive
C[N+]1(C)[C@@H]2CC[C@H]1CC(OC(=O)C(CO)c1ccccc1)C2 (stereo partly drawn),Potency,[1],inactive
CC1=C2[C@H]3OC(=O)[C@@H](C)[C@@H]3CC[C@@]2(C)C=CC1=O,Potency,[1],inactive
O=c1n(Cl)c(=O)n(Cl)c(=O)n1Cl,Potency,[1],inactive
COc1ccc(OC)c(CC(C)N)c1 (stereo not drawn),Potency,[1],inactive
CN1C[C@@H](NS(=O)(=O)N(C)C)C[C@@H]2c3cccc4c3c(cn4C)C[C@H]21,Potency,[1],inactive
C[N+]1(CCC(C(N)=O)(c2ccccc2)c2ccccc2)CCCCC1,Potency,[1],inactive
CC(Cc1ccc2c(c1)OCO2)NO (stereo not drawn),Potency,[1],inactive
CCO[C@H]1O[C@@H]2OC3(C)CC[C@H]4[C@H](C)CC[C@@H]([C@H]1C)[C@@]24OO3,Potency,[1],3.35 µM (active)
C[C@@H]1C[C@@H]([C@H](O)CC2CC(=O)NC(=O)C2)C(=O)[C@@H](C)C1,Potency,[1],188 nM (active) and 296 nM (active)
Cc1ccc([N+](=O)[O-])[c]2c1[O][Hg]2,Potency,[1],0.168 µM (active)
CCOC(=O)c1ncn2c1CN(C)C(=O)c1c(I)cccc1-2,Potency,[1],inactive
CCC(OC(C)=O)C(CC(C)NC)(c1ccccc1)c1ccccc1 (stereo not drawn),Potency,[1],19.5 µM (active)
CN(C)CCc1c[nH]c2ccc(O)cc12,Potency,[1],inactive
C[C@H]1C(=O)O[C@@H]2CCN3CC=C(COC(=O)[C@](C)(O)[C@]1(C)O)[C@H]23,Potency,[1],23.7 µM (active)
CC[n+]1c(-c2ccccc2)c2cc(N)ccc2c2ccc(N)cc21,Potency,[1],2.66 µM (active)
CCN1CCCC1CNC(=O)C(O)(c1ccccc1)c1ccccc1 (stereo not drawn),Potency,[1],inactive
CCS(=O)(=O)C(C)(C)S(=O)(=O)CC,Potency,[1],inactive
COc1ccc2c(C(=O)c3ccc(Cl)cc3)c(C)n(CC(=O)O)c2c1,Potency,[1],inactive
OC(O)C(Cl)(Cl)Cl,Potency,[1],inactive
CCC(=O)OC1(c2ccccc2)CCN(C)CC1,Potency,[1],inactive
Clc1ccc(CO/N=C(\Cn2ccnc2)c2ccc(Cl)cc2Cl)c(Cl)c1,outcome,[2],inactive
same,outcome,[3],inactive
Clc1ccc(CSC(Cn2ccnc2)c2ccc(Cl)cc2Cl)cc1 (stereo not drawn),outcome,[3],inactive
same,Potency,[4],22.1 µM (active)
C[C@H](N)[C@H](O)c1ccc(O)c(O)c1,Potency,[4],inactive
Cc1nnc2n1-c1sc(CCc3ccc(CC(C)C)cc3)cc1C(c1ccccc1Cl)=NC2C (stereo not drawn),activity,[5],-12.7%
same,Potency,[6],48.2 µM (active)
same,activity,[7],-36.8%
same,activity,[8],-8.97%
C=CCN1CC[C@]23CCCC[C@H]2[C@H]1Cc1ccc(O)cc13,activity,[5],0.434%
same,"activity change, negative = inhibition",[6],3.29%
same,activity,[7],-15.3%
same,activity,[8],2.6%
C[C@@H]1CC[C@H]2[C@@H](C)C(=O)O[C@@H]3O[C@@]4(C)CC[C@@H]1[C@]32OO4,outcome,[9],inactive
